Test results: the supplement of paper PMC10849652
Targets with a hit are over-represented here; the source holds about 7,900 in all. About 0.6% of all pairs of compound and target were hits. A number with no mark means an inactive call.

Legend:
Assay in all cases: log2 fold change, soluble protein after heating vs DMSO (PISA); higher = thermal stabilisation; K562 cells, 10 uM, 30 min; active = over 0.2 and 3.5 SD of the protein, either way, in both replicates (recomputed)
[1] = compound: CC[C@@H]1C(=O)N(C)c2cnc(Nc3ccc(C(=O)NC4CCN(C)CC4)cc3OC)nc2N1C1CCCC1
Summary of the method: (§1)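 For each measurement, 10 μM compound was applied for 30 min to K562 cells at 2×10^6 cells/mL. Aliquots were heated for 3 min across 48°C-58°C, pooled, and extracted in PBS with 0.5% NP-40 at 4°C; the supernatant after 21,000xg for 90 min was soluble protein. This was quantified by TMTpro 16plex LC-MS/MS with channel sums equalised, and thermal stability was reported relative to control samples from duplicates, on a log2 fold-change scale.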

[2] = compound: CC[C@@H]1C(=O)N(C)c2cnc(Nc3ccc(C(=O)N[C@H]4CC[C@H](N5CCN(CC6CC6)CC5)CC4)cc3OC)nc2N1C(C)C [volasertib]
Summary of the method: as §1

[3] = compound: CC[C@H](C)N1C=C(C2=C(C=C(C=C21)C3=CN=C(C=C3)N4CCNCC4)C(=O)NCC5=C(C=C(NC5=O)C)C)C
Summary of the method: as §1

[4] = compound: CCn1c(C(=O)N(C2CC2)C2CC2)cc2c3c(ncn3C)c(Nc3cc(C)n(C)n3)nc21
Summary of the method: as §1

[5] = compound: CCn1cc(-c2ccnc3[nH]c(-c4cccc(CN(C)C)c4)cc23)c(-c2ccc(NC(=O)N(C)C)cc2)n1
Summary of the method: as §1

[6] = compound: CN(C)CC(=O)Nc1ccc2[nH]c(=O)c3ccccc3c2c1
Summary of the method: as §1

[7] = compound: CN(CCOC1=CC=C(C=C1)C[C@H]2C(=O)NC(=O)S2)C3=CC=CC=N3 (racemic) [rosiglitazone]
Summary of the method: as §1

[8] = compound: CN1C2=C(C3=C1C(=O)N(N=C3)CC4=CC(=CC=C4)N)SC(=C2)S(=O)C
Summary of the method: as §1

[9] = compound: CN1CCC(CNc2ccc3ncc(-c4cccc(OC(F)(F)F)c4)n3n2)CC1
Summary of the method: as §1

[10] = compound: CN1CCN(CCOc2cc(OC3CCOCC3)c3c(Nc4c(Cl)ccc5c4OCO5)ncnc3c2)CC1 [saracatinib]
Summary of the method: as §1

[11] = compound: CN1CCN(c2nc(C3=C(c4c[nH]c5ccccc45)C(=O)NC3=O)c3ccccc3n2)CC1 [sotrastaurin]
Summary of the method: as §1

[12] = compound: CN1CC[C@H](c2c(O)cc(O)c3c(=O)cc(-c4ccccc4Cl)oc23)[C@H](O)C1 [alvocidib]
Summary of the method: as §1

[13] = compound: CN1CCc2c(c3ccccc3n2Cc2ccc(C(=O)NO)cc2)C1 [Tubastatin A]
Summary of the method: as §1

[14] = compound: CNC(=O)C1=CC=CC=C1NC2=NC(=NC=C2Cl)NC3=C(C=C(C=C3)N4CCOCC4)OC
Summary of the method: as §1

[15] = compound: CNC(=O)c1ccc(Nc2ncc(C(F)(F)F)c(NCc3nccnc3N(C)S(C)(=O)=O)n2)cc1 [defactinib]
Summary of the method: as §1

[16] = compound: CNCc1ccc(-c2[nH]c3cc(F)cc4c3c2CCNC4=O)cc1 [rucaparib]
Summary of the method: as §1

[17] = compound: CNc1nc(-c2ccc3c(N)n[nH]c3c2)cc(N2C[C@@H](C(=O)NC3CCCCC3)CC[C@H]2C)n1
Summary of the method: as §1

[18] = compound: COC(=O)N[C@@H](C)CNc1nccc(-c2cn(C(C)C)nc2-c2cc(Cl)cc(NS(C)(=O)=O)c2F)n1 [encorafenib]
Summary of the method: as §1

[19] = compound: COC(=O)[C@H](CCSC)NC(=O)C1=C(C=C(C=C1)NC[C@H](CS)N)C2=CC=CC=C2
Summary of the method: as §1

[20] = compound: CC[C@H](C)[C@@H](C(=O)N[C@@H]([C@@H](C)O)C(=O)N[C@@H](CC(C)C)C(=O)[C@]1(CO1)C)NC(=O)[C@H]([C@@H](C)CC)N(C)C(=O)C [epoxomicin]
Summary of the method: as §1

Sequence of UniProt Q8NEZ2 (Q8NEZ2 whole entry, looked up): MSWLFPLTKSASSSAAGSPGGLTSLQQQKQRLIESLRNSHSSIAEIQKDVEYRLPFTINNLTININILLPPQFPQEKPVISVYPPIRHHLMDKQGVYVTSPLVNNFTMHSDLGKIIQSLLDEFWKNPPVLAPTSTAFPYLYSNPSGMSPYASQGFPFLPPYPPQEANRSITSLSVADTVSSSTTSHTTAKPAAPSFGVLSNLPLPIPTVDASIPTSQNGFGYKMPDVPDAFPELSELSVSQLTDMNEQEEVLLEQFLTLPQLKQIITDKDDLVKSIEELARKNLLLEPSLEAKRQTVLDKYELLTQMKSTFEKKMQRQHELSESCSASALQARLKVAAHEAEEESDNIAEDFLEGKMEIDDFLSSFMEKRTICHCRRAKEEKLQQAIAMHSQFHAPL
Sequence of UniProt Q16881 (Q16881 whole entry, looked up): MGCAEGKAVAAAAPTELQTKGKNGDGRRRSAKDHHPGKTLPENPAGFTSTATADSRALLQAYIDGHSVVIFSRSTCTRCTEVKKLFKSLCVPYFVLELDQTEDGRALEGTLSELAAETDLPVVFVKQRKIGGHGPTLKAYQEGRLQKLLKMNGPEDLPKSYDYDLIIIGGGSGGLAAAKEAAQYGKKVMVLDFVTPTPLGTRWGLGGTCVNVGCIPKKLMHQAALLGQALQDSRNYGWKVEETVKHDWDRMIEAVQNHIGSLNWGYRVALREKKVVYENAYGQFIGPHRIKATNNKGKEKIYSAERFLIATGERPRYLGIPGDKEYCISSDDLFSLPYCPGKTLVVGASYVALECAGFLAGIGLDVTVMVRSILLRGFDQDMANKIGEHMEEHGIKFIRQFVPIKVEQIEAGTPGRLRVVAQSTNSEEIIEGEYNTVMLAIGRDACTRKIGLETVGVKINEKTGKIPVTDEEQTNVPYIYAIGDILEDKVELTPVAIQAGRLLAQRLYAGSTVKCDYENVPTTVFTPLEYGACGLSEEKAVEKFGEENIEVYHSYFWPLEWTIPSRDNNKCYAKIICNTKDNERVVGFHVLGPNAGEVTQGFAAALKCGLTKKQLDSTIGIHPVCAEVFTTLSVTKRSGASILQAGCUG
Sequence of UniProt Q9NX01 (Q9NX01 whole entry, looked up): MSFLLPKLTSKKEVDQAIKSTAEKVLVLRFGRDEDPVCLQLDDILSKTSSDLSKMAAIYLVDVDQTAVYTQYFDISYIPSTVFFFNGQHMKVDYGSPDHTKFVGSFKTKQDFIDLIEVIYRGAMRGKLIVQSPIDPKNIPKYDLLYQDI
Sequence of UniProt Q86XT9 (Q86XT9 whole entry, looked up): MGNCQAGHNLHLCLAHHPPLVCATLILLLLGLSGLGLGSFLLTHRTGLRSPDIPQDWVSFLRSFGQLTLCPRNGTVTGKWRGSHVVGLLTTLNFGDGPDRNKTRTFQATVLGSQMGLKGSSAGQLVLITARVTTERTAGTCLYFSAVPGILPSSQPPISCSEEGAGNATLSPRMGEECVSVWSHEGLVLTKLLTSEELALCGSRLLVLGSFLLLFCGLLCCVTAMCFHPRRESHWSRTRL
Sequence of UniProt Q5VZI3 (Q5VZI3 whole entry, looked up): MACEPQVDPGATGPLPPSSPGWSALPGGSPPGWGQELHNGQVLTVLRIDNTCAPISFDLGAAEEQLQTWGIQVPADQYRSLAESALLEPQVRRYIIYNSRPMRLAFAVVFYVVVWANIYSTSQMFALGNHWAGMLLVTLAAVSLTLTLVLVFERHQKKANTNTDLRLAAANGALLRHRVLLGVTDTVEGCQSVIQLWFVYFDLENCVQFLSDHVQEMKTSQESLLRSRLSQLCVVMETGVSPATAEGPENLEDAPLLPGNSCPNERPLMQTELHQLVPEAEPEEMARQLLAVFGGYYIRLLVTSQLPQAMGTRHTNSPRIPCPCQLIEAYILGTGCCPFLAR
Sequence of UniProt P21796 (P21796 whole entry, looked up): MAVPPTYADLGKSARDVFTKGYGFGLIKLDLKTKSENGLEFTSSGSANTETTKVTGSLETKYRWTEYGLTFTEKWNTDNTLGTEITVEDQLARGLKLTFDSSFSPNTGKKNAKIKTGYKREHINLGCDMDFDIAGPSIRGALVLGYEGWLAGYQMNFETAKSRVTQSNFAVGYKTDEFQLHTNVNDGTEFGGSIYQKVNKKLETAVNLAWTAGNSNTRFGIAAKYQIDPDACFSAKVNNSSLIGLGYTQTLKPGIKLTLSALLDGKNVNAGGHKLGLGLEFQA
Sequence of UniProt O60784 (O60784 whole entry, looked up): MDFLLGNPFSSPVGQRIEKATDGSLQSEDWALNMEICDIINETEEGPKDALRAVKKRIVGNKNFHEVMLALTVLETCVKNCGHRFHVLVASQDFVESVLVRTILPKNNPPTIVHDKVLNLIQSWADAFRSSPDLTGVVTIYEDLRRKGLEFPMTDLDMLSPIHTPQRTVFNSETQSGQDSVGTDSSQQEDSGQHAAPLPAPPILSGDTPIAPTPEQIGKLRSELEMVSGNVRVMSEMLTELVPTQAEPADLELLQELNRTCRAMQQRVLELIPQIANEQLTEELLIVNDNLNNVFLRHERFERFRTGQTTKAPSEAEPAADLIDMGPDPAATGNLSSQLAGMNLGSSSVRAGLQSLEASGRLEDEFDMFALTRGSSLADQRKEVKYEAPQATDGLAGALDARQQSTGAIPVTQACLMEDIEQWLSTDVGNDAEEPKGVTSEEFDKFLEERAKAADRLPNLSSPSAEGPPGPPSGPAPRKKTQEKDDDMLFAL
Sequence of UniProt Q96DX7 (Q96DX7 whole entry, looked up): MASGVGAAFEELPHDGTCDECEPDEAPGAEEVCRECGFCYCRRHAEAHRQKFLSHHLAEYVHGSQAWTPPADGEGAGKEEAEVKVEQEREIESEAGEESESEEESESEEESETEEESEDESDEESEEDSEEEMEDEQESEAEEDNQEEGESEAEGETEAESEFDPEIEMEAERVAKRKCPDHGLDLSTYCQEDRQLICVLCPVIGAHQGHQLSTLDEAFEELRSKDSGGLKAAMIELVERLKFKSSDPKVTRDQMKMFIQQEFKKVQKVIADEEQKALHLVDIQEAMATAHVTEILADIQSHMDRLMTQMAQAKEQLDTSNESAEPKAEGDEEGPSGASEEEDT
Sequence of UniProt A5PLN9 (A5PLN9 whole entry, looked up): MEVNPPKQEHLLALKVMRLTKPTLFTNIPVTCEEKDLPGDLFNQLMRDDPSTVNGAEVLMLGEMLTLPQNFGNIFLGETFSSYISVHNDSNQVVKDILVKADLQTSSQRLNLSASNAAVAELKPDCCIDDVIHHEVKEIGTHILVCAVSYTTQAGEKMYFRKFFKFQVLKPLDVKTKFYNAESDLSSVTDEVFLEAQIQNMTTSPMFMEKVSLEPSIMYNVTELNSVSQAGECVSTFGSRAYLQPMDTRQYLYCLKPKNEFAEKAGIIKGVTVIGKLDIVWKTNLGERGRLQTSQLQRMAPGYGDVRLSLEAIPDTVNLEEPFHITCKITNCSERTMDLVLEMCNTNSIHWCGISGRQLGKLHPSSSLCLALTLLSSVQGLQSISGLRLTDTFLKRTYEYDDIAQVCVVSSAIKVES
Sequence of UniProt Q86TN4 (Q86TN4 whole entry, looked up): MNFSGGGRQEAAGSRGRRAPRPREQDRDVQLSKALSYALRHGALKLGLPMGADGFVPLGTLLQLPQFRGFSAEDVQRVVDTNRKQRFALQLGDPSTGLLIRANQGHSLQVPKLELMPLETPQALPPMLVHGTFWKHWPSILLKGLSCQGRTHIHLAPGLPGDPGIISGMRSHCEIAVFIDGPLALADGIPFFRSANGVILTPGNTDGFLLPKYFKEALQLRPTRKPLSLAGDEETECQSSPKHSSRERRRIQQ
Sequence of UniProt Q15642 (Q15642 whole entry, looked up): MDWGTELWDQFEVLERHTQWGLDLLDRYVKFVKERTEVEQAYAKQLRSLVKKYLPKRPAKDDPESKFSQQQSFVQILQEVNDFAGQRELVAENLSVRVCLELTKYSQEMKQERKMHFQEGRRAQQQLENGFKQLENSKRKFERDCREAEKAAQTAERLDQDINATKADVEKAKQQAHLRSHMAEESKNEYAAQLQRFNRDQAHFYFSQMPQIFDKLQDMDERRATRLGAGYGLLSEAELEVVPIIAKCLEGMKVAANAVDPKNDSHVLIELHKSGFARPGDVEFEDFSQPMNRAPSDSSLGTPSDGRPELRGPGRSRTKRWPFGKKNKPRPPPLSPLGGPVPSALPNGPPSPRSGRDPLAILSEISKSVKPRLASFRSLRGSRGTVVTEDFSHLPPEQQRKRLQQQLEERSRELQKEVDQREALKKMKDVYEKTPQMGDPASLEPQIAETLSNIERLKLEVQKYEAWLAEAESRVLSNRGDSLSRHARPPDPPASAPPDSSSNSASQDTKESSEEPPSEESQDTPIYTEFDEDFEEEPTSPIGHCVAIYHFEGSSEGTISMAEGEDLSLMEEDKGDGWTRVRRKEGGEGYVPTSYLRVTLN
Sequence of UniProt Q9BQB6 (Q9BQB6 whole entry, looked up): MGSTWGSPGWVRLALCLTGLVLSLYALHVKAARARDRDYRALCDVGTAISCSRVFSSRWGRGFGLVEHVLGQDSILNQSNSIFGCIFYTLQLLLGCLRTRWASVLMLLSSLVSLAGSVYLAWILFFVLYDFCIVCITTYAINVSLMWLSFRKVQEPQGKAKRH
Sequence of UniProt P51668 (P51668 whole entry, looked up): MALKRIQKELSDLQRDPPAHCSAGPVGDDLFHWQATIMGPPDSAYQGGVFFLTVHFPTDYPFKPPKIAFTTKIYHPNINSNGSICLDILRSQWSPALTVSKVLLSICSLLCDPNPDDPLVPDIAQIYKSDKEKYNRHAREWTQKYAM
Sequence of UniProt Q9Y5Z9 (Q9Y5Z9 whole entry, looked up): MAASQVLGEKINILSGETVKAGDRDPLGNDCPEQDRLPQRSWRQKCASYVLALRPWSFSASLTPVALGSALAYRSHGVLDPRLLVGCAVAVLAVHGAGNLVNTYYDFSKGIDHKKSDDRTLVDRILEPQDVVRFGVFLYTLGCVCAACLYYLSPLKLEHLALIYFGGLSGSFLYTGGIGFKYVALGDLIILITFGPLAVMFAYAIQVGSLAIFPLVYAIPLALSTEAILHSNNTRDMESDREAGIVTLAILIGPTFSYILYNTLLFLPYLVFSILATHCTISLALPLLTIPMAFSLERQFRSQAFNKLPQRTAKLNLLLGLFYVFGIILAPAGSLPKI

| Target | log2 fold change [1] | log2 fold change [2] | log2 fold change [3] | log2 fold change [4] | log2 fold change [5] | log2 fold change [6] | log2 fold change [7] | log2 fold change [8] | log2 fold change [9] | log2 fold change [10] | log2 fold change [11] | log2 fold change [12] | log2 fold change [13] | log2 fold change [14] | log2 fold change [15] | log2 fold change [16] | log2 fold change [17] | log2 fold change [18] | log2 fold change [19] | log2 fold change [20] |
| --- | --- | --- | --- | --- | --- | --- | --- | --- | --- | --- | --- | --- | --- | --- | --- | --- | --- | --- | --- | --- |
| VKORC1 (UniProt Q9BQB6) | -0.006 | -0.079 | -0.088 | -0.078 | 0.008 | 0.072 | 0.033 | 0.03 | -0.09 | 0.002 | -0.086 | 0.073 | -0.052 | 0.105 | -0.038 | -0.059 | 0.026 | 0.057 | -0.023 | – |
| TRIM44 (UniProt Q96DX7) | 0.003 | -0.028 | -0.024 | 0.014 | 0.005 | -0.004 | 0.035 | -0.069 | 0.041 | 0.035 | -0.076 | -0.008 | 0.116 | -0.01 | -0.053 | -0.092 | -0.026 | 0.032 | 0.025 | – |
| TRIP10 (UniProt Q15642) | -0.024 | -0.11 | 0.047 | -0.051 | -0.051 | 0.04 | 0 | -0.036 | -0.056 | 0.036 | -0.014 | -0.011 | 0 | 0.027 | -0.029 | 0.006 | 0.046 | 0.038 | -0.005 | 0.034 |
| UBIAD1 (UniProt Q9Y5Z9) | -0.008 | -0.065 | -0.014 | -0.009 | 0.027 | -0.011 | 0.044 | -0.094 | -0.041 | 0.003 | 0.208 | 0.021 | -0.078 | 0.054 | 0.002 | 0.473 (active) | -0.053 | -0.035 | -0.039 | – |
| VRK2 (UniProt Q86Y07) | 0.034 | -0.049 | 0.054 | -0.072 | -0.005 | -0.009 | 0.019 | -0.04 | 0.229 (active) | -0.036 | 0.075 | 0.4 (active) | 0.014 | -0.102 | 0.106 | -0.039 | -0.017 | -0.001 | -0.092 | 0.021 |
| VDAC1 (UniProt P21796) | 0.019 | 0.063 | -0.013 | 0.023 | -0.009 | -0.005 | – | -0.022 | 0.055 | 0.074 | 0.035 | 0.016 | -0.014 | 0.011 | 0.005 | -0.022 | -0.026 | -0.03 | 0.014 | 0.012 |
| TXNL4B (UniProt Q9NX01) | 0.075 | -0.111 | -0.036 | -0.015 | -0.069 | 0.186 | 0.056 | 0.051 | -0.053 | -0.053 | 0.189 | -0.073 | 0.03 | 0.02 | -0.093 | 0.022 | -0.062 | -0.021 | -0.199 | – |
| TMEM268 isoform 3 (UniProt Q5VZI3) | -0.088 | -0.005 | 0.112 | 0.093 | 0.013 | – | 0.098 | 0.025 | -0.123 | 0.033 | -0.103 | 0.069 | 0.131 | -0.017 | – | -0.021 | 0.046 | -0.19 | – | 0.536 (active) |
| UBE2D1 (UniProt P51668) | -0.123 | -0.333 (active) | -0.024 | 0.037 | -0.045 | 0.017 | 0.099 | -0.109 | -0.095 | 0.03 | 0.056 | -0.055 | -0.058 | -0.035 | -0.016 | 0.006 | -0.105 | 0.01 | -0.047 | – |
| TRAPPC13 isoform 5 (UniProt A5PLN9) | -0.055 | -0.34 | 0.044 | -0.072 | -0.068 | 0.078 | 0.087 | 0.042 | -0.187 | 0.045 | -0.061 | -0.029 | 0.026 | 0.04 | -0.051 | 0.072 | -0.045 | 0.217 | -0.099 | -0.014 |
| WDR43 (UniProt Q15061) | 0.029 | -0.029 | -0.04 | 0 | 0.036 | 0.004 | -0.025 | -0.04 | 0.192 | 0.031 | 0.014 | 0.062 | -0.045 | 0.001 | 0.101 | 0.07 | -0.002 | -0.009 | -0.007 | -0.026 |
| TRIM5 (UniProt Q9C035) | – | – | – | 0.017 | – | -0.005 | – | 0.25 | – | -0.429 | 0.103 | -0.048 | -0.102 | -0.093 | -0.108 | – | -0.017 | – | 0.019 | 0 |
| TOM1 (UniProt O60784) | – | – | – | 0.035 | -0.072 | – | 0.019 | – | -0.664 (active) | – | -0.033 | – | 0.002 | -0.113 | – | – | – | – | – | 0.094 |
| UBA52 (UniProt P62987) | 0.227 | 0.572 | – | 0.071 | 0.351 | -0.256 | -0.151 | – | 0.369 | – | -0.029 | 0.339 | -0.004 | -0.008 | 0.221 | 0.421 | – | 0.152 | 0.08 | -0.29 |
| TXNRD1 isoform 7 (UniProt Q16881) | 0.054 | -0.106 | – | -0.001 | -0.501 | -0.074 | 0.024 | 0.101 | -0.028 | -0.202 | 0.019 | – | – | -0.364 | -0.194 | 0.263 | 0.065 | -0.085 | 0.062 | 0.155 |
| VPS37A (UniProt Q8NEZ2) | – | -0.707 (active) | 0.085 | -0.001 | -0.068 | 0.165 | 0.021 | 0.025 | 0.054 | -0.043 | -0.087 | 0.015 | 0.002 | 0.07 | -0.164 | – | 0.065 | – | 0.138 | 0.045 |
| TRPT1 isoform 4 (UniProt Q86TN4) | 0.084 | – | – | 0.071 | – | – | – | – | – | – | -0.208 | – | – | -0.069 | – | 0.101 | – | 0.036 | – | – |
| TMEM219 (UniProt Q86XT9) | – | -0.111 | 0.033 | 0.002 | 0.037 | 0.094 | 0.078 | -0.085 | -0.029 | 0.261 | 0.03 | -0.12 | -0.059 | -0.016 | -0.185 | – | 0.176 | – | -0.093 | 0.035 |
| WARS1 (UniProt G3V3P2) | – | – | – | – | – | – | 1.27 | – | – | – | 0.336 | – | – | – | – | – | – | – | – | – |
| WARS1 (UniProt G3V227) | – | – | – | – | – | -0.045 | 0.309 | 0.207 | – | 0.003 | – | -0.065 | -0.053 | – | -0.001 | – | 0.021 | – | 0.3 | -0.28 |
